Test results reported in PubChem BioAssay.
Calls of active or inactive are those of the source.

Legend:
[1] = small molecules captured by biotinylated probe aFSTL3 – biochemical, small-molecule microarray, fluorescence 635/667, stem cell growth factor project, primary screen (AID 1064); details: higher = more signal;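 further: measures binding of the biotinylated anti-FSTL3 antibody to printed compounds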
[2] = binders from COS7 lysate, DM2A8 probe, primary screen, torsin A project, cell lysate, small-molecule microarray, fluorescence 635/667 (AID 1065); details: higher = more signal, COS7 lysate expressing mutant human TOR1A
[3] = small molecules captured by biotinylated probe aFGF2 – biochemical, small-molecule microarray, fluorescence 635/667, stem cell growth factor project, primary screen (AID 1067); details: higher = more signal;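 further: measures binding of biotinylated aFGF2 protein to printed compounds on slides; z-score merges feature fluorescence and signal-to-noise across triplicate slides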
[4] = small molecules captured by biotinylated probe aFGF10 – biochemical, small-molecule microarray, fluorescence 635/667, stem cell growth factor project, primary screen (AID 1071); details: higher = more signal;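 further: score merges 667 nm spot intensity and signal to noise from triplicate slides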
[5] = target: Neurogenic locus notch homolog protein 2 (Homo sapiens) (UniProt Q04721); assay: small molecules binding Notch2 protein – biochemical, small-molecule microarray, 635 nm fluorescence, stem cell growth factors, primary screen (AID 1073); details: higher = more signal
[6] = target: Pro-neuregulin-1, membrane-bound isoform (Homo sapiens) (UniProt Q02297); assay: small molecules binding neuregulin-1 protein – biochemical, small-molecule microarray, fluorescence 635/667, psychiatric disease protein project, primary screen (AID 1075); details: NRG1 binding, 635 nm fluorescence, higher = more signal;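 further: score combines 667 nm spot fluorescence with signal to noise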
[7] = test system: Neuregulin-1 EGF-like domain; assay: small molecules binding NRG1 EGF domain – biochemical, small-molecule microarray, 635 nm fluorescence, primary screen (AID 1081); details: higher = more signal;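 further: binding of the protein to compounds printed on small-molecule microarray slides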
[8] = FRG1 expression reporter modulators in myotubes – cell-based, C2C12 myotubes, firefly/Renilla luciferase, luminescence, FRG1 inhibition for FSHD, primary screen (AID 1084); details: FRG1 promoter luciferase, higher = more signal, called active from +8 up or from −8 down
[9] = small molecules captured by biotinylated probe aFST – biochemical, small-molecule microarray, fluorescence 635/667, stem cell growth factor project, primary screen (AID 1086); details: higher = more signal;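 further: score merges 667 nm fluorescence with signal-to-noise of each printed compound spot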
[10] = binders of probe aHhip on microarray, primary screen, stem cell growth factor project, biochemical, small-molecule microarray, fluorescence 635/667 (AID 1087); details: higher = more signal;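 further: score merges spot fluorescence at 667nm with spot signal to noise ratio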
[11] = test system: PRMT1 (protein arginine N-methyltransferase 1); assay: small molecules binding arginine methyltransferase PRMT1 – biochemical, small-molecule microarray, 635 nm fluorescence, primary screen (AID 1088); details: higher = more signal;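 further: binding of Prmt1 protein to compounds spotted on small-molecule microarray slides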
[12] = growth effects on S. cerevisiae YJM789 – YJM789 clinical isolate, OD600, 24 h, basal, primary screen (AID 1089); details: higher = more signal, called active from +8 up or from −8 down;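 further: growth of clinical yeast isolate S. cerevisiae YJM 789 seeded 1000 cells per well; test concentration not given here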
[13] = S. pombe growth modifiers, basal conditions – strain 972, OD600, 24 h, no modulator, primary screen (AID 1090);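 further: basal condition with compound alone and no growth modifier present; test concentration not given here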; details: S. pombe 972 growth, higher = more signal, called active from +8 up or from −8 down
[14] = budding yeast growth modifiers under rapamycin – strain BY4716, OD600, 96 h, primary screen (AID 1091); further: test concentration not given here; details: S. cerevisiae BY4716 + rapamycin, higher = more signal, called active from +8 up or from −8 down
[15] = target: Torsin-1A-interacting protein 2 (Homo sapiens) (UniProt Q8NFQ8); assay: small molecules binding lysate-expressed LULL1 – cell lysate, human LULL1 lysate, 635/667 nm fluorescence, primary screen (AID 1092); details: small-molecule microarray, hLULL1 lysate binding, 635 nm fluorescence; higher = more signal;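 further: probe is lysate of COS7 cells overexpressing human LULL1; score merges per-feature 667 nm fluorescence with signal-to-noise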
[16] = optical density change of DRC41 E. coli – strain DRC41, OD650, 24 h, E. coli filamentation project, primary screen (AID 1093);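 further: MC1000 strain lacking acrAB efflux and sulA so SOS filamentation is blocked; test concentration not given here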; details: E. coli DRC41 growth, higher = more signal, called active from +8 up or from −8 down
[17] = probe aLefty2 binding to arrayed compounds – biochemical, biotinylated probe, 635/667 nm fluorescence, primary screen (AID 1094); details: small-molecule microarray, higher = more signal;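 further: score merges spot fluorescence near 667 nm with spot signal-to-noise ratio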
[18] = test system: Noggin (protein binding on small-molecule microarray); assay: small molecules binding Noggin protein – biochemical, 635/667 nm fluorescence, primary screen (AID 1095); details: 635 nm fluorescence, higher = more signal;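 further: score merges 667 nm feature fluorescence with signal to noise over triplicate slides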
[19] = target: Neurogenic locus notch homolog protein 3 (Homo sapiens) (UniProt Q9UM47); assay: small molecules binding NOTCH3 protein – biochemical, 635/667 nm fluorescence, primary screen (AID 1096); details: small-molecule microarray, 635 nm fluorescence, higher = more signal
[20] = probe aEGFR binding to arrayed compounds – biochemical, biotinylated probe, 635/667 nm fluorescence, primary screen (AID 1097); details: small-molecule microarray, higher = more signal;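 further: probe is a biotinylated anti-EGFR antibody binding compounds printed on slides; score combines fluorescence near 667 nm and signal to noise of each spot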

Neurogenic locus notch homolog protein 3 (Homo sapiens), sequence (Q9UM47 whole entry, looked up): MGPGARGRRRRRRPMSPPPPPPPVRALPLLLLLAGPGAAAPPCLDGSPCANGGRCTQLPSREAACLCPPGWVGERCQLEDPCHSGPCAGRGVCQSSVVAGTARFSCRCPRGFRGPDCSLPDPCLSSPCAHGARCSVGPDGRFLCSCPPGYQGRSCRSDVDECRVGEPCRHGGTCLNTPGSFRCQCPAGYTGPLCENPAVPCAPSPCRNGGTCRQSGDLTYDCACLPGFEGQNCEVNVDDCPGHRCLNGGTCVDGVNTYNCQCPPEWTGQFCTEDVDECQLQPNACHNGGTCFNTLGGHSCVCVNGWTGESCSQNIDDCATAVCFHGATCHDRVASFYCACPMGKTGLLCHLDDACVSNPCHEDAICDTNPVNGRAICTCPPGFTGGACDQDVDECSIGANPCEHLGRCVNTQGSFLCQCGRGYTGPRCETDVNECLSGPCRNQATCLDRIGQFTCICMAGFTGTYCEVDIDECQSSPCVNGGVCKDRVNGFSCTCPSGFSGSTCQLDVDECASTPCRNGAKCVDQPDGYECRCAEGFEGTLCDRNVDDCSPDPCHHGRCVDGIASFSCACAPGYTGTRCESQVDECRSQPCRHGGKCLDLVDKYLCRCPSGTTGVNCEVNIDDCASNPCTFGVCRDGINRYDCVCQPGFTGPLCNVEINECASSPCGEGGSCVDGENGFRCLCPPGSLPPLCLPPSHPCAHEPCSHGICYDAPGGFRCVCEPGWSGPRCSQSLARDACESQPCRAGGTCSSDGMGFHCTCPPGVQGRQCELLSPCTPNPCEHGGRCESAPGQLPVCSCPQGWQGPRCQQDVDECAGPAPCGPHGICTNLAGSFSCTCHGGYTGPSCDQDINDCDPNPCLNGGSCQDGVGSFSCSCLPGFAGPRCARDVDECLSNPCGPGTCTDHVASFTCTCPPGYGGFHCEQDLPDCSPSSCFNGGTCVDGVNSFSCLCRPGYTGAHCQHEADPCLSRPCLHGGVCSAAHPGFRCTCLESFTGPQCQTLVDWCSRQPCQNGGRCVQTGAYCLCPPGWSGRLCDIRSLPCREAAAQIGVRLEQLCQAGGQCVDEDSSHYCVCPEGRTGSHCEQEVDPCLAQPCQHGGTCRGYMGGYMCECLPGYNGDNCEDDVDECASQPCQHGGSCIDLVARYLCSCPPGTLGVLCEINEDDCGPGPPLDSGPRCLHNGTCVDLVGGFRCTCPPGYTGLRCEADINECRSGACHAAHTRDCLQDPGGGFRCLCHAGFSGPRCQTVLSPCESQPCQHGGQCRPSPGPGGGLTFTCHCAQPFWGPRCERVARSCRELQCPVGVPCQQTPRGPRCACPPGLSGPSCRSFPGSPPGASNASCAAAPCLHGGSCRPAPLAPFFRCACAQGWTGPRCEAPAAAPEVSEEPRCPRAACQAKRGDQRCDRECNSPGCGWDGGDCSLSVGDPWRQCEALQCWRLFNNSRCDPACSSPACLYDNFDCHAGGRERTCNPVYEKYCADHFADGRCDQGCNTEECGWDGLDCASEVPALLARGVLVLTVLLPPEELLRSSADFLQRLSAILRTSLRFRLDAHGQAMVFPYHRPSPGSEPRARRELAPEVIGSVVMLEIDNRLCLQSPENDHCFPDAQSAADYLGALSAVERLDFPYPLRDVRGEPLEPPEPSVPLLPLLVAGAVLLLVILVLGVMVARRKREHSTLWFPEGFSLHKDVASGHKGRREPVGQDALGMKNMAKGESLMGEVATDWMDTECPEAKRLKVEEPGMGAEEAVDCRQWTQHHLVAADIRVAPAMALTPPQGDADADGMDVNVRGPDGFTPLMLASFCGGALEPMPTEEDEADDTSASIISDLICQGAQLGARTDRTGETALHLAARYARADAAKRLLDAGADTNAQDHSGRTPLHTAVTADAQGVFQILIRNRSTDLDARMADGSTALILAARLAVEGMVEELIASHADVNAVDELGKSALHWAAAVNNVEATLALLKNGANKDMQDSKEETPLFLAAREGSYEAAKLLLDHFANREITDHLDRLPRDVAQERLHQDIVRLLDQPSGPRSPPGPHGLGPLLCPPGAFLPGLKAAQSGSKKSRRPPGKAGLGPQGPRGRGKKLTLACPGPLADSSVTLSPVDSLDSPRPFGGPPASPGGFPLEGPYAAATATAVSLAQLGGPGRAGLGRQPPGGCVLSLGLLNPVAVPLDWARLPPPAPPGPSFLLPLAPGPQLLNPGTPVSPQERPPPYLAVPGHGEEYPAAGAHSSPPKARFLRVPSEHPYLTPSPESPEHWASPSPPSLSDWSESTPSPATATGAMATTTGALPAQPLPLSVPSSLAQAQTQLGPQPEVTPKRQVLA
Pro-neuregulin-1, membrane-bound isoform (Homo sapiens), sequence (Q02297 whole entry, looked up, the tested form may be a part, canonical isoform): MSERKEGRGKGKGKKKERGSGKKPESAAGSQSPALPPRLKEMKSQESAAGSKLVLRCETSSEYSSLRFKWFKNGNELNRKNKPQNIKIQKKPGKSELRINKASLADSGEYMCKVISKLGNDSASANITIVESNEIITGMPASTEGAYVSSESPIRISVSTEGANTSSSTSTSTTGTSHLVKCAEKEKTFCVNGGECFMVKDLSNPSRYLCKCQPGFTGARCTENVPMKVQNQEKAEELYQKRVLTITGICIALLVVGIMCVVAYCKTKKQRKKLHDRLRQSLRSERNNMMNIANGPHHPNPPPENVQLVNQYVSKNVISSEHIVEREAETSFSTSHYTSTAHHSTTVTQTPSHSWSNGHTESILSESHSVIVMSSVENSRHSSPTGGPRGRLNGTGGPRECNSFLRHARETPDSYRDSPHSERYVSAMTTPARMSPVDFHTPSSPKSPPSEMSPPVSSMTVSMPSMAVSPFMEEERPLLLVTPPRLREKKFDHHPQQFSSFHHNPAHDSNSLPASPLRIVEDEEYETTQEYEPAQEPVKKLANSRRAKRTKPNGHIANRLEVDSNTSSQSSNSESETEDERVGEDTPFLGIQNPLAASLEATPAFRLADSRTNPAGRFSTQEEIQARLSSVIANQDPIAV
Torsin-1A-interacting protein 2 (Homo sapiens), sequence (Q8NFQ8 whole entry, looked up): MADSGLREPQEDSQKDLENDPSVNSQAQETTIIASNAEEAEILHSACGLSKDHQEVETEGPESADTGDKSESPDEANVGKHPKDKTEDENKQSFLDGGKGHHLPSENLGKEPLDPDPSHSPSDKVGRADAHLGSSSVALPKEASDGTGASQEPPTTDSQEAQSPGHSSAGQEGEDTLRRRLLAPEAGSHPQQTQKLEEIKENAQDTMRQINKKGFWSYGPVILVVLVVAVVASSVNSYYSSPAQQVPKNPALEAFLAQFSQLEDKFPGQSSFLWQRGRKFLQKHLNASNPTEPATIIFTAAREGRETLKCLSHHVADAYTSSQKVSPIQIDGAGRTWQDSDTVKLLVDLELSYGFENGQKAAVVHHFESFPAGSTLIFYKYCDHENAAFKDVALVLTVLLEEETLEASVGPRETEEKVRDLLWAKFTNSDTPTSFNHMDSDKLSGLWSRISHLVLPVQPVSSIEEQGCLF

Compound	composite z-score [1]	composite z-score [2]	composite z-score [3]	composite z-score [4]	composite z-score [5]	composite z-score [6]	composite z-score [7]	z-score [8]	composite z-score [9]	composite z-score [10]	composite z-score [11]	z-score [12]	z-score [13]	z-score [14]	composite z-score [15]	z-score [16]	composite z-score [17]	composite z-score [18]	composite z-score [19]	composite z-score [20]
COc1ccc(CCN2C(=O)[C@@]3(Cc4ccccc42)c2ccccc2C(=O)N(Cc2ccccc2OC)[C@H]3c2ccc(CO)cc2)cc1	0.502	-0.277	0.0252	-0.0162	-0.779	-0.634	-0.322	-1.01 (inactive)	-0.275	0.21	0.177	-0.585 (inactive)	-1.23 (inactive)	-1.42 (inactive)	1.66	0.237 (inactive)	0.0877	-1.36	-0.642	-0.204
CCCCC=C[C@@H](NC(=O)c1ccc(-c2ccccc2)cc1)c1ccccc1	-0.0095	-0.0424	-0.021	0.457	1.44	1.55	0.739	0.61 (inactive)	0.517	0.21	0.246	0.603 (inactive)	-1.45 (inactive)	-0.713 (inactive)	2.44	-0.444 (inactive)	0.179	-0.323	0.496	-0.094
CC(=O)NCCCC[C@@H]1NC(=O)[C@@H]2C[C@H](C(=O)NCCCC[N+](C)(C)C)[C@H](c3ccc(O)cc3)N2C1=O	-0.235	1.74	0.0056	0.88	-0.188	1.21	1.19	1.32 (inactive)	0.177	0.224	1.54	0.305 (inactive)	-0.266 (inactive)	-1.29 (inactive)	1.46	0.0855 (inactive)	-0.0774	1.36	1.09	-0.0131
CCCCCCc1nc(C2CC2)cc2c1[Si](C(C)C)(C(C)C)OC2	0.355	-0.376	-0.14	-0.715	-1.13	-0.526	-1.17	1.19 (inactive)	-0.319	-0.137	-0.439	0.01 (inactive)	-0.183 (inactive)	0.0489 (inactive)	-0.908	-0.772 (inactive)	-0.152	-0.798	-0.861	-0.228
CC(C)C(=C=CC[C@H](O)c1cccc(OCCO)c1)C[C@H](O)c1cc(Cl)cc(Cl)c1O	-0.205	-0.178	-0.116	0.792	-0.022	0.462	0.827	0.209 (inactive)	0.53	0.0722	1.03	0.834 (inactive)	-1.06 (inactive)	-0.129 (inactive)	2.37	0.236 (inactive)	-0.114	0.665	0.964	-0.0626
O=C1O[C@@H](c2ccccc2)[C@@H](c2ccccc2)N2[C@@H](c3ccc(O)cc3)[C@]3(C(=O)Nc4ccc(C#CC5=CCCCC5)cc43)[C@@H](C(=O)NC[C@H](O)c3ccccc3)[C@H]12	0.135	1.76	-0.0181	0.508	1.52	1.2	1.35	0.754 (inactive)	0.398	0.251	1.54	1.31 (inactive)	0.18 (inactive)	2.89 (inactive)	2.55	1.24 (inactive)	-0.0916	1.22	1.07	0.12
CCCCCCCCCCC(O)C1C=CC2C(=O)N(C)C(=O)C2N1NC(=O)OC(C)(C)C (stereo not given)	-0.318	-0.127	-0.0272	-0.293	0.228	1.03	0.465	-0.218 (inactive)	0.0478	-0.212	0.76	0.258 (inactive)	-16.5 (active)	-1.97 (inactive)	2.18	-2.14 (inactive)	-0.0725	-0.765	0.0249	-0.128
COCCOC(=O)N1C(=O)[C@@]2(c3cc(C#CC4=CCCCC4)ccc31)[C@H](c1ccccc1OCCO)N1[C@H](c3ccccc3)[C@H](c3ccccc3)OC(=O)[C@H]1[C@@H]2C(=O)N1CCCCCCC1	0.493	0.107	0.0829	0.61	1.1	0.382	1.29	-0.639 (inactive)	0.497	-0.972	1.57	1.31 (inactive)	1.59 (inactive)	3.07 (inactive)	2.9	0.0735 (inactive)	-0.573	0.766	1.05	0.0961
COc1cc(CO)cc(I)c1O[C@H]1C=C(C(=O)NCCO)C[C@@H](NCc2ccc(F)cc2)[C@@H]1O	-0.519	0.254	0.0062	1.34	0.366	0.406	-0.0461	-1.14 (inactive)	0.245	-0.0645	1.07	1.41 (inactive)	-9.13 (active)	0.388 (inactive)	-0.135	0.944 (inactive)	-0.109	0.938	0.305	-0.128
C=CCC(OC(C)=O)[C@@H]1[C@@H](N(Cc2cc3ccccc3o2)C(=O)Cc2ccc(F)cc2)c2cc(OCCCO)ccc2N1C(=O)c1ccc2ccccc2c1 (stereo not given in full)	-0.0245	-0.186	-0.116	-0.121	-0.367	-0.32	-0.432	-1.92 (inactive)	0.45	-0.0994	-0.381	-0.313 (inactive)	0.716 (inactive)	-0.538 (inactive)	-0.383	-1.07 (inactive)	-0.0708	0.437	-0.44	-0.112
